In PubChem BioAssay one finds composite z-score and z-score data, which are given here for 17 molecules.

The source made the active and inactive calls.

The nature of test [1]: anti-His antibody binders, primary screen, artefact control for SMM control protein annotation, biochemical, small-molecule microarray, 635 nm fluorescence (AID 1128).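 Further: score merges feature fluorescence with signal-to-noise for each printed compound spot.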 The note with it: anti-His Alexa647 antibody binding, higher = more signal.
The subject of test [2] is Human papillomavirus type 1a E7 protein (residues 1-88). Description: HPV1a E7 small-molecule binders, primary screen, biochemical, small-molecule microarray, residues 1-88, 635 nm (AID 1129). To be noted: small-molecule microarray binding, fluorescence 635 nm; higher = more signal.
Test [3] concerns the target Focal adhesion kinase 1 (Homo sapiens) (UniProt Q05397). Description: small-molecule microarray binders of FAK, primary screen, biochemical, 635/667 nm fluorescence, BSA, DTT (AID 1130).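 Further: composite of spot emission at 667 nm and signal to noise over triplicate slides.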 To be noted: PTK2 binding, 635 nm fluorescence, higher = more signal.
For test [4], the system named is Fibrinogen (Alexa647-labelled). The test is described as follows: fibrinogen binders on compound microarrays, profiling panel, artefact control for SMM control-protein annotation, biochemical, small-molecule microarray, 635/667 nm fluorescence (AID 1131).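 Further: z-score merges 667 nm fluorescence with per-spot signal-to-noise over triplicate slides.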 To be noted: fibrinogen-A647 binding fluorescence, higher = more signal.
The target in test [5] is Follistatin (Homo sapiens) (UniProt P19883). The test is described as follows: follistatin binders on small-molecule microarrays, primary screen, biochemical, small-molecule microarray, 635/667 nm fluorescence (AID 1132). To be noted: FST binding, 635 nm fluorescence, higher = more signal.
The target of test [6] is Fibroblast growth factor 2 (Homo sapiens) (UniProt P09038). Description: FGF2 binders on small-molecule microarrays, primary screen, biochemical, small-molecule microarray, 635/667 nm fluorescence (AID 1133). To be noted: small-molecule microarray binding, FGF2, fluorescence 635/667; higher = more signal.
Test [7] can be described thus: mitochondrial membrane potential change in A549 cells, profiling panel, cell-based, JC-1 fluorescence, basal, 24 h, 100 nL (AID 1138).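 Further: A549 lung adenocarcinoma cells under basal conditions with no added stimulus; test concentration not given here.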 To be noted: higher = more signal.
The test system of another test is Lefty1. The test is described as follows: Lefty1 binders on small-molecule microarrays, primary screen, biochemical, small-molecule microarray, 635/667 nm fluorescence (AID 1139). The note with it: small-molecule microarray binding, fluorescence 635/667; higher = more signal.
For test [8], the system named is wheat germ agglutinin (Triticum aestivum), Alexa647-labelled. The test is described as follows: wheat germ agglutinin binders on compound microarrays, profiling panel, artefact control for SMM control-protein annotation, biochemical, small-molecule microarray, 635/667 nm fluorescence (AID 1140).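 Further: score merges 667 nm feature emission with signal to noise over triplicate slides.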 To be noted: WGA-A647 binding, 635 nm fluorescence, higher = more signal.

Test [9] concerns the target Luciferin 4-monooxygenase (Photinus pyralis) (UniProt P08659). The test is described as follows: firefly luciferase enzyme inhibitors, primary screen, biochemical, luminescence, purified enzyme, 2006 set (AID 1141).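 Further: cell-free assay with purified firefly luciferase at 100 ng per well in PBS; test concentration not given here.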 The note with it: SteadyGlo luminescence, 30 min, higher = more signal, called active from +8 up or from −8 down.

Chain of Fibroblast growth factor 2 (Homo sapiens) (P09038 whole entry, looked up): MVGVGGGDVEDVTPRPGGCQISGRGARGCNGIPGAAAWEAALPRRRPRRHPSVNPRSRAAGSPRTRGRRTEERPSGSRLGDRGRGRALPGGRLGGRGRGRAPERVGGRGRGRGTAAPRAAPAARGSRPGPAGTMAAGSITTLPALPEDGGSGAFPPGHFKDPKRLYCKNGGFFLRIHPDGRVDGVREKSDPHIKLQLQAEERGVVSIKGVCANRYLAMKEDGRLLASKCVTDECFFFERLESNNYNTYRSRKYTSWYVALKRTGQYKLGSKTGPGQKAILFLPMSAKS
Chain of Follistatin (Homo sapiens) (P19883 whole entry, looked up): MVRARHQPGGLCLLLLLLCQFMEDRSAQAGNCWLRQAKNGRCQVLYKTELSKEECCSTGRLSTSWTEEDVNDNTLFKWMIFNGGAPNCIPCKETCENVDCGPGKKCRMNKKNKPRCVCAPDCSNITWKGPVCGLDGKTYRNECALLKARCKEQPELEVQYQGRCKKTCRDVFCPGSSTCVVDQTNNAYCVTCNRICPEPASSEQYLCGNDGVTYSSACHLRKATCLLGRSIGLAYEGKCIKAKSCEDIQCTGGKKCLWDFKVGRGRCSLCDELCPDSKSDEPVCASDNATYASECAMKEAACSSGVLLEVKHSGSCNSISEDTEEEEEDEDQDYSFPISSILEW
Chain of Luciferin 4-monooxygenase (Photinus pyralis) (P08659 whole entry, looked up): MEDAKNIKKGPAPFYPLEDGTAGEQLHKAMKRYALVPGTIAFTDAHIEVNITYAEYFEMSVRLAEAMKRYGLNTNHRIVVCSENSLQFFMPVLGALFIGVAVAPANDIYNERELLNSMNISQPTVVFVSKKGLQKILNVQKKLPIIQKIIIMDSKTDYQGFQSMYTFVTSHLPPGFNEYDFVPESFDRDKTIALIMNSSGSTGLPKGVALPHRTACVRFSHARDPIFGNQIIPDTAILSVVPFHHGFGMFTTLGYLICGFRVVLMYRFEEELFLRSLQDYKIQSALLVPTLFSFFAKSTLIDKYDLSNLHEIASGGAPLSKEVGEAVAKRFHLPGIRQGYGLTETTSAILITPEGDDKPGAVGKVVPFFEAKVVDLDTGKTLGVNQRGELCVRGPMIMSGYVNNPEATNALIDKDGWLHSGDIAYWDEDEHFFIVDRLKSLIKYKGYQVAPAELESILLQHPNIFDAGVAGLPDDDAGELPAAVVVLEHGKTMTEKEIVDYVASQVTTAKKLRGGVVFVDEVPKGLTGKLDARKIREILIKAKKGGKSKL
Chain of Focal adhesion kinase 1 (Homo sapiens) (Q05397 whole entry, looked up): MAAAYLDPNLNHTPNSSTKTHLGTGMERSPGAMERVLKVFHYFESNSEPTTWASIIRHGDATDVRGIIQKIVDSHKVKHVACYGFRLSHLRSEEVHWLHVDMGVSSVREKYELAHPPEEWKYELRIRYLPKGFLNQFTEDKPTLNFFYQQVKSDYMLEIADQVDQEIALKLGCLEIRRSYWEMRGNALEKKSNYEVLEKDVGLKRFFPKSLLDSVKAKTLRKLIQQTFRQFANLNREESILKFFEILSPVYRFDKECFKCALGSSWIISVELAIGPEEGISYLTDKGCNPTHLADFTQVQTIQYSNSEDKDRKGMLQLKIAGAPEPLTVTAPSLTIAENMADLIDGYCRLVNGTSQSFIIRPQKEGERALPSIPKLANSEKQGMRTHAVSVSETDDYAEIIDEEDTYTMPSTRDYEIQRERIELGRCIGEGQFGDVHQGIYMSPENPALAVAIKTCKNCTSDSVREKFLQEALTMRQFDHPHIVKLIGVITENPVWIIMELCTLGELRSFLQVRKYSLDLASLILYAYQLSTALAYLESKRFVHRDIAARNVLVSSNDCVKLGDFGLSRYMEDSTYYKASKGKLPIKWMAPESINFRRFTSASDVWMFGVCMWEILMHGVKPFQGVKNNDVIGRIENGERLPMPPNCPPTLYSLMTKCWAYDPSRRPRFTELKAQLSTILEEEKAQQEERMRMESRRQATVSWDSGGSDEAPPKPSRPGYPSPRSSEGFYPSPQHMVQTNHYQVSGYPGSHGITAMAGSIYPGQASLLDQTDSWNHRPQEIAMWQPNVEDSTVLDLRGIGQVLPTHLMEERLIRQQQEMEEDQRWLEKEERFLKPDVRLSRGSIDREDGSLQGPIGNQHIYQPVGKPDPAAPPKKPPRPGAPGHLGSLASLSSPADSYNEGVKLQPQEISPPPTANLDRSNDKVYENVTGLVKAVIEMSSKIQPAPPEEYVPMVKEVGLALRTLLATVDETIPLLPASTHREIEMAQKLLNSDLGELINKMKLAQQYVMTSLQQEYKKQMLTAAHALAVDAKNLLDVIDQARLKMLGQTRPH

With `COCC(=C=CC[C@H](O)c1cccc(OCCO)c1)C[C@H](O)COCc1ccccc1`, the composite z-score is 1.09 in test [1]; 1.11 in test [2]; 1.24 in [3]; -0.749 in test [4]; 1.21 in test [5]; 1.23 in test [6]. Besides, the composite z-score is 0.88 in the test on Lefty1 and -0.41 in [8]. For the same molecule, the z-score in test [7] is -0.177; in test [9], -0.496 (inactive).
Regarding `COc1cc(NN2C(C(O)C3CCCCC3)C=CC3C(=O)N(C)C(=O)C32)cc(OC)c1OC` (stereo not given), the composite z-score in test [1] was 0.901; in [2] it was 1.23; in test [3], 1.97; in [4], 1; in [5], 0.954; in [6] it was -0.0452. For the same molecule, the composite z-score in the test on Lefty1 is -0.608; in [8], 1.16. Besides, the z-score in test [7] is 1.75; in test [9] it was -0.527 (inactive).
Consider `C=C(C)[C@@H]1CC=C(C(O)C2C=CC3C(=O)N(c4ccccc4)C(=O)C3N2Nc2ccc(C#N)cc2)CC1` (stereo not given in full), for which the composite z-score in test [1] was determined as 0.526; in test [2] it was 1.26; in test [3], 0.423; in [4], 0.999; in test [5], 1.25; in [6], 0.13. In addition, the figures for the composite z-score (in the test on Lefty1; in test [8]) were 0.0839 and 1.32, respectively. Besides, the figures for the z-score in [7] and in [9] were -0.517 and -0.251 (inactive), respectively.
Consider `COCCOC(=O)N1C(=O)[C@@]2(c3cc(C#CCC(C(=O)OC)C(=O)OC)ccc31)[C@H](C(=O)NC[C@H](O)c1ccccc1)[C@H]1C(=O)O[C@H](c3ccccc3)[C@H](c3ccccc3)N1[C@@H]2c1ccc(OCCO)cc1`, for which the composite z-score in test [1] is 1.02; in test [2] it was 1.19; in test [3], 0.427; in [4], 0.891; in test [5], 1.4; in test [6], 1.58. The composite z-score in the test with Lefty1 is 1.32; in test [8], 0.309. Besides, the z-score in test [7] was -1.58; in test [9], -0.997 (inactive).
Turning to `CCOC(=O)C[C@H]1[C@H](OC(=O)c2ccccc2-c2ccccc2)[C@@H](NC(=O)c2ccccc2)c2cc(OCCCO)ccc2N1C(=O)c1ccccc1`, the composite z-score is -0.356 in test [1]; 0.558 in [2]; 0.59 in test [3]; 0.847 in test [4]; 0.378 in [5]; 0.673 in test [6]. The composite z-score was determined as 0.292 in the test on Lefty1 and 0.0533 in test [8]. Also, the z-score in test [7] is 0.629; in [9], 0.354 (inactive).
Consider `C=C(CCCC)C(=O)CC[C@H](OC(=O)c1ccccc1-c1ccccc1C(=O)O)c1ccccc1OCCO`, for which the composite z-score in test [1] was 1.51; in [2] it was 0.341; in test [3] it was -0.218; in test [4] it was 0.412; in [5], 0.419; in test [6] it was 0.448. Also, the composite z-score with Lefty1 was 0.311; in [8], -0.107. The figures for the z-score in test [7] and in test [9] were 0.58 and -1.82 (inactive), respectively.
For `COc1ccc([Si](C)(C)[C@@H]2[C@@H](CC(=O)N3Cc4ccccc4C[C@H]3CO)O[C@]3(C(=O)N(Cc4ccc(N5CCC5=O)cc4)c4ccccc43)[C@H]2C)cc1`, the composite z-score was found to be 0.365 in [1]; 1.05 in [2]; 0.315 in [3]; 0.358 in [4]; 0.825 in [5]; 1.57 in [6]. Also, the composite z-score in the test with Lefty1 was found to be 1.44; in test [8], 0.283. The figures for the z-score in test [7] and in test [9] were 0.199 and 0.205 (inactive), respectively.
`CCCCNC(=O)c1ccc(C#C[Si](C(C)C)(C(C)C)C(C)C)c(OC(C)=O)c1`: the composite z-score in test [1] was 0.823; in [2] it was 1.13; in [3], 0.124; in [4], 0.598; in test [5], 1.15; in test [6] it was 0.883. Besides, the values for the composite z-score (in the test with Lefty1; in test [8]) were 1.01 and 1.08, respectively. Further, the z-score in [7] was -2.05; in test [9], 0.683 (inactive).
Take `COCCOC(=O)N1C(=O)[C@@]2(c3cc(C#CCCO)ccc31)[C@H](C(N)=O)[C@H]1C(=O)O[C@H](c3ccccc3)[C@H](c3ccccc3)N1[C@@H]2c1ccc(OCCO)cc1`: the composite z-score in test [1] came out at 0.911; in test [2], 1.19; in [3], 0.663; in test [4] it was 0.877; in test [5], 1.09; in test [6] it was 0.805. The composite z-score in the test on Lefty1 turned out to be 0.794; in test [8], 0.583. The z-score in [7] is -1.03; in test [9], -1.17 (inactive).
As for `CC(CO)N1C(=O)[C@@H]2[C@H]3C(=O)OCC=C[C@H]3OC23C=CCN(c2ccc(Cl)cc2)C(=O)[C@@H]13` (stereo not given in full), the composite z-score is -0.715 in test [1]; -1.39 in [2]; 0.0657 in [3]; -2.3 in test [4]; -2.57 in [5]; -1.07 in test [6]. For the same molecule, the composite z-score with Lefty1 was -2.1; in test [8], -1.81. Moreover, the figures for the z-score in [7] and in [9] were 1.18 and -0.619 (inactive), respectively.
Regarding `COCCOC(=O)N1C(=O)[C@@]2(c3cc(C#CC4=CCCCC4)ccc31)[C@H](C(=O)N1CCCCCCC1)[C@H]1C(=O)O[C@H](c3ccccc3)[C@H](c3ccccc3)N1[C@@H]2c1ccc(OCCO)cc1`, the composite z-score turned out to be 0.119 in test [1]; 1.13 in [2]; 0.605 in [3]; 0.806 in test [4]; 1.23 in [5]; 0.426 in [6]. The composite z-score was determined as 0.79 in the test with Lefty1 and 0.956 in [8]. Further, the results for the z-score in [7] and in [9] were -1.22 and -0.866 (inactive), respectively.
In the case of `[N-]=[N+]=NCc1ccccc1[C@H]1OC(c2ccc(OCCCO)cc2)=N[C@@]1(CCS(=O)(=O)c1ccccc1)C(=O)NCc1ccccc1`, the composite z-score in [1] was 1.41; in test [2], 1.2; in test [3], 0.13; in test [4] it was 0.941; in test [5] it was 1.36; in test [6], 0.623. Also, the composite z-score in the test on Lefty1 amounted to 0.189; in test [8], 0.703. The z-score in test [7] is 0.453; in test [9] it was -1.41 (inactive).
On to `O=c1cccc(-c2ccco2)o1`, for which the composite z-score in test [1] was found to be 0.645; in [2] it was 0.471; in [3], 0.082; in test [4], 0.476; in test [5] it was 1.3; in test [6], 0.879. The values for the composite z-score (in the test on Lefty1; in test [8]) were 1.02 and 0.138, respectively. Besides, the results for the z-score in [7] and in [9] were -0.262 and 0.405 (inactive), respectively.
For the molecule `CCCCC(=O)N(CCN1CCOCC1)[C@@H]1CC(C(=O)NCCO)=C[C@H](Oc2c(I)cc(CO)cc2OC)[C@H]1O`, the composite z-score in test [1] was 0.438; in [2], 0.358; in test [3], -0.444; in test [4] it was -0.0237; in test [5], 0.328; in test [6], 0.902. Besides, the composite z-score was 0.612 in the test with Lefty1 and 0.0626 in test [8]. The z-score in test [7] was 0.809; in test [9], -0.658 (inactive).
Take `COc1cccc(/C=C(\C#N)C(=O)Nc2c(C)n(C)n(-c3ccccc3)c2=O)c1`: the composite z-score in test [1] was found to be 0.352; in test [2], 0.0072; in test [3], 0.268; in [4], 0.85; in test [5], 0.346; in [6], 0.365. The composite z-score in the test on Lefty1 was 0.363; in test [8], 0.713. In addition, the z-score in [7] is 0.697; in test [9] it was 0.109 (inactive).
Regarding `C=CCN1C(=O)[C@]2(O[C@H](CCO)[C@@H]([Si](C)(C)c3ccc(OC)cc3)[C@@H]2C)c2cc(N3C(=O)COc4ccccc43)ccc21`, the composite z-score in test [1] came out at 1.3; in test [2], 0.853; in test [3] it was 0.179; in test [4], 0.55; in test [5] it was 0.618; in [6] it was 0.405. For the same molecule, the composite z-score in the test on Lefty1 worked out at 0.465; in [8] it was 0.441. In addition, the z-score in test [7] is -1.46; in [9] it was -0.401 (inactive).
In the case of `NC(=O)[C@@H]1[C@H]2C(=O)O[C@H](c3ccccc3)[C@H](c3ccccc3)N2[C@H](c2ccc(OCCO)cc2)[C@@]12C(=O)Nc1ccc(C#CCCO)cc12`, the composite z-score in test [1] came to 2.24; in test [2], 0.988; in [3], 0.215; in test [4] it was 0.639; in test [5], 0.89; in test [6], 0.396. In addition, the composite z-score was -0.143 in the test with Lefty1 and 0.659 in [8]. The values for the z-score in [7] and in [9] were -0.399 and -2.01 (inactive), respectively.
